Reference: paper PMC4336329 (PLoS ONE, 2015)
The whole screen tested about 310,000 compounds, of which about 14,000 (4.5%) showed an effect of 50% or more. The effect is printed as a negative number. For the sample, strong results were picked, then their nearest neighbours and some compounds at random.
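Also: peak tail current of the secondary pulse compared with the same well before compound.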

The compounds below were run against human ether-à-go-go-related gene (hERG) potassium channel (human, UniProt Q12809) (assay: primary screen, population patch clamp on CHO cells stably expressing hERG; higher = less effect of the substance).
human ether-à-go-go-related gene (hERG) potassium channel, sequence (Q12809 whole entry, looked up): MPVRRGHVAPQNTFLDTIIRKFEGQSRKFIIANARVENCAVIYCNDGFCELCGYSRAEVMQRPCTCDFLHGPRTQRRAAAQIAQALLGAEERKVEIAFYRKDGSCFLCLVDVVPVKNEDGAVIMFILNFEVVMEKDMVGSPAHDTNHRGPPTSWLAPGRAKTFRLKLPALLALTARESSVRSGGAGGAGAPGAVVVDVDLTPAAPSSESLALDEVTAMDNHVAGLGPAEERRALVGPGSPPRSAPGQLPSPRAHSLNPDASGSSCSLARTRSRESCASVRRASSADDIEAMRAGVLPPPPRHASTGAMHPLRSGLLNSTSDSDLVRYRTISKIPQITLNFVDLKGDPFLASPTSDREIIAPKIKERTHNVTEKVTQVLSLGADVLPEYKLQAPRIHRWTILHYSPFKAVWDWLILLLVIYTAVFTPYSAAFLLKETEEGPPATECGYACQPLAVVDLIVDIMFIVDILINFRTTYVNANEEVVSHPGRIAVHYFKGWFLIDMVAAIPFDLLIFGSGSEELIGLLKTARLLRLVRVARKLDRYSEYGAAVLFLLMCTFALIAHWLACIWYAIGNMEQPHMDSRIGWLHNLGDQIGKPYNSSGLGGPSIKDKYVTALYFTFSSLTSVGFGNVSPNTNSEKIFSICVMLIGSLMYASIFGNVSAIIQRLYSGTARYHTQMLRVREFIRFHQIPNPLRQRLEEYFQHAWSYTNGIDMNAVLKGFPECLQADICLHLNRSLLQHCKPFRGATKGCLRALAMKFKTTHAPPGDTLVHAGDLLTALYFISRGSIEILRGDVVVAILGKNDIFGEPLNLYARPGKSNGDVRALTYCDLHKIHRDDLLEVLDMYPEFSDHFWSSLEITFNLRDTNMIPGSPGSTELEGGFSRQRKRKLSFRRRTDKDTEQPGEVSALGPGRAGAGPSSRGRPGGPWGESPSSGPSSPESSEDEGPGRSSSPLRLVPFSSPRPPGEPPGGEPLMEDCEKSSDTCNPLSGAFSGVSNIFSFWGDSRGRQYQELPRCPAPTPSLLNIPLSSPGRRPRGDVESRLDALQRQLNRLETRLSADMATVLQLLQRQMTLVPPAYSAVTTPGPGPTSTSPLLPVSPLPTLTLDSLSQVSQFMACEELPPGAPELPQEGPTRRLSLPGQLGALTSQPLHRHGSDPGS
In the case of O=C(COc1ccc(Cl)cc1)N1CCN(c2ccc([N+](=O)[O-])c(N3CCCCC3)c2)CC1, the “hERG current change (%, negative = inhibition) at 10uM” value is reported as 2.92%. With CCO[C@@H]1OC(C(=O)N2CCN(Cc3ccccc3)CC2)=C[C@H](c2cn(C(C)=O)c3ccccc23)[C@H]1CCCO the “hERG current change (%, negative = inhibition) at 10uM” value was -37.9%. For O=C(NC1CC(=O)N(c2ccccc2)C1)C(=O)c1c[nH]c2ccccc12 (stereo not shown), the “hERG current change (%, negative = inhibition) at 10uM” value was -11.1%. CCC(=Nc1ccccc1N)c1c(O)[nH]c(=O)[nH]c1=O was tested, and the “hERG current change (%, negative = inhibition) at 10uM” value was 18.5%. With CC(=O)N1CCN(c2ccc(NC(=O)c3cccc([N+](=O)[O-])c3)cc2)CC1 the “hERG current change (%, negative = inhibition) at 10uM” value was -3.59%. In the case of Cc1ccc(S(=O)(=O)CCC(=O)OCC(=O)N2c3ccccc3CC2C)cc1 (stereo not shown), the “hERG current change (%, negative = inhibition) at 10uM” value is reported as 13%. In the case of COc1ccc(CCn2c(N)c(C(=O)NCc3ccco3)c3nc4ccccc4nc32)cc1, the “hERG current change (%, negative = inhibition) at 10uM” value is reported as 0.65%. In the case of Cc1ccc(-c2nn(-c3ccccc3Cl)cc2C(=O)NCC2CCCO2)cc1 (stereo not shown), the “hERG current change (%, negative = inhibition) at 10uM” value is reported as -0.0276%. With COc1ccc(S(=O)(=O)NCc2ccccc2)cc1Br the “hERG current change (%, negative = inhibition) at 10uM” value was 6.25%. With N#Cc1ccc(C(=O)N2CCN(S(=O)(=O)c3ccc(Cl)s3)CC2)cc1 the “hERG current change (%, negative = inhibition) at 10uM” value was -49.9%. Cc1ccc(OCC(=O)NCC(=O)Nc2ccc(F)cc2)c([N+](=O)[O-])n1 was tested, and the “hERG current change (%, negative = inhibition) at 10uM” value was -40.3%. O=C1NC(=O)C(CCc2ccncc2)(CCc2ccncc2)C(=O)N1Cc1ccc(F)cc1 was tested, and the “hERG current change (%, negative = inhibition) at 10uM” value was -76.6%. In the case of COc1ccccc1NC(=O)c1ccc(N)cc1, the “hERG current change (%, negative = inhibition) at 10uM” value is reported as 5.63%. N=c1c(C(=O)NCc2ccccc2)cc2c(=O)n3ccccc3nc2n1Cc1ccco1 was tested, and the “hERG current change (%, negative = inhibition) at 10uM” value was -76.4%. For O=C(Cc1ccc(S(=O)(=O)N2CCOCC2)s1)N1CCN(S(=O)(=O)c2cccc(Cl)c2)CC1, the “hERG current change (%, negative = inhibition) at 10uM” value was -5.33%. For N#Cc1nc(-c2ccco2)oc1NCCN1CCOCC1, the “hERG current change (%, negative = inhibition) at 10uM” value was 7.46%. With CCn1cc(CN2CCCC(C(=O)Nc3cccc(-c4cc5ccccc5[nH]4)c3)C2)c(C)n1 (stereo not shown) the “hERG current change (%, negative = inhibition) at 10uM” value was -14.4%. For c1ccc(-n2ncc3c2ncn2nc(-c4ccco4)nc32)cc1, the “hERG current change (%, negative = inhibition) at 10uM” value was 13.3%. For O=C(Cc1cccs1)N/N=C/C(Br)=C/c1ccccc1, the “hERG current change (%, negative = inhibition) at 10uM” value was 10.1%. For O=c1c2ccccc2nc(/C=C/c2ccc3c(c2)OCO3)n1-c1ccccc1, the “hERG current change (%, negative = inhibition) at 10uM” value was -26%. COCCn1c(=S)[nH]c2cc(C(=O)N(CCO)Cc3ccccc3)ccc2c1=O was tested, and the “hERG current change (%, negative = inhibition) at 10uM” value was 4.32%. CC1CCN(CCCNC(=O)CN2C(=O)CSc3ccc(S(=O)(=O)N4CCC(C)CC4)cc32)CC1 was tested, and the “hERG current change (%, negative = inhibition) at 10uM” value was -54.5%. For COc1ccc(/C=C/C(=O)C2CC2)cc1Cn1nc(C)c([N+](=O)[O-])c1C, the “hERG current change (%, negative = inhibition) at 10uM” value was -14.6%. For COCCNC(=O)CNC(=S)N(CCCN1CCOCC1)Cc1cccs1, the “hERG current change (%, negative = inhibition) at 10uM” value was 14.1%. With CC(C)(C)c1ccc(OCC(=O)N(Cc2cccs2)C2CCS(=O)(=O)C2)cc1 (stereo not shown) the “hERG current change (%, negative = inhibition) at 10uM” value was -54.2%.
